Among the data in a collection of fitness landscapes (doi:10.1126/science.1257360) are enrichment ratio values, retold here.

In all, about 140,000 sequences were measured (“enrichment ratio after two sorts for PhoP signalling”: median about 0, highest 2% from about 11 on). The sample holds the highest values, similar sequences and a random draw of the others, so the mix is not that of the screen. Where only a bound is given, the exact number is not on record here.

B1: PhoQ; a variant is named by its letters at X, in order, P23837 (parent)
chain: MKKLLRLFFPLSLRVRFLLATAAVVLVLSLAYGMVALIGYSVSFDKTTFRLLRGESNLFYTLAKWENNKLHVELPENIDKQSPTMTLIYDENGQLLWAQRDVPWLMKMIQPDWLKSNGFHEIEADVNDTSLLLSGDHSIQQQLQEVREDDDDAEMTHSVAVNVYPATSRMPKLTIVVVDTIPVELKSSYMVWSWFIYVLSANLLLVIPLLWVAAWWSLRPIEALAKEVRELEEHNRELLNPATTRELTSLVRNLNRLLKSERERYDKYRTTLTDLTHSLKTPLXXLQXXLRSLRSEKMSVSDAEPVMLEQISRISQQIGYYLHRASMRGGTLLSRELHPVAPLLDNLTSALNKVYQRKGVNISLDISPEISFVGEQNDFVEVMGNVLDNACKYCLEFVEISARQTDEHLYIVVEDDGPGIPLSKREVIFDRGQRVDTLRPGQGVGLAVAREITEQYEGKIVAGESMLGGARMEVIFGRQHSAPKDE

Variants of B1 are the subject of the assay. Description: enrichment ratio after two sorts for PhoP signalling (ratio (wild type AVST 3.29)); higher = more functional. To be noted: with PhoP (E. coli).
In the case of VCTM, the enrichment ratio was determined as 23.
In the case of VFTM, the enrichment ratio was not above 0.25.
For the variant KCTM, the enrichment ratio was not above 0.25.
With VSWM the figure was 2.15.
With VSTM, the enrichment ratio stood at 14.3.
With NSTM the figure was not above 0.25.
Next, EPCV: not above 0.25; PQFI: not above 0.25; IWAV: not above 0.25.
With PCTF the figure was not above 0.25; with RWFD, not above 0.25; with ACLQ, 11.6.
As for AILQ, the enrichment ratio came to 13.6.
With PLLQ the figure was not above 0.25; with ASLQ, 11.8.
As to VHLQ, the enrichment ratio is not above 0.25.
With LQLQ the figure was not above 0.25.
With KCLQ the figure was not above 0.25; with ACLR, 8.18.
Next, ASTA: 9.73; ADLQ: 3.02.
Consider ASLR, for which the enrichment ratio stood at 3.29.
With ALLQ the figure was 14.7; with FDLT, not above 0.25.
As for DGHY, the enrichment ratio is not above 0.25.
On to FIKM, for which the enrichment ratio was not above 0.25.
With HWCE the figure was not above 0.25; with SDKP, not above 0.25; with YSIR, not above 0.25.
Next, WSFS: not above 0.25; KRRI: not above 0.25; SLHA: not above 0.25.
With IGLE the figure was not above 0.25.
TPMA: the enrichment ratio was not above 0.25.
Next, KSGA: not above 0.25; ELRR: not above 0.25; FQKN: not above 0.25.
Take CNES: the enrichment ratio was not above 0.25.
With IDKS the figure was not above 0.25.
For the variant TVPS, the enrichment ratio was not above 0.25.
Next, MFLQ: not above 0.25; AGLQ: 13.5; TGLQ: 9.97.
Next, ATLQ: 11.5; AQLQ: 5.87; AKLQ: 41.4.
Next, AYLQ: 0.526; GGLQ: 3.13.
As for MGLQ, the enrichment ratio is 16.
Next, HKLQ: not above 0.25; TKLQ: 6.41.
With MGLR the figure was not above 0.25; with NIMF, not above 0.25.
With YKKL the figure was not above 0.25.
For ESDI, the enrichment ratio is not above 0.25.
On to PSMS, for which the enrichment ratio was not above 0.25.
Next, WGKP: not above 0.25; QAMN: not above 0.25.
Next, LSTY: not above 0.25.
As for TCTY, the enrichment ratio was determined as 14.7.
Turning to HVTY, the enrichment ratio was not above 0.25.
With VCTY the figure was not above 0.25; with SCTY, 15.6.
With KCTY the figure was not above 0.25; with DNQA, not above 0.25; with WMWR, not above 0.25.
Next, GEYP: not above 0.25; DMMD: not above 0.25.
On to ACVG, for which the enrichment ratio turned out to be 4.01.
Next, ACWF: not above 0.25; ACGA: not above 0.25.
Next, ACMT: 10.1; ACMA: 34.1.
On to ACGF, for which the enrichment ratio is 6.85.
With ACMR, the enrichment ratio stood at 1.61.
Next, ACMW: not above 0.25; ACVA: 3.46; ACMG: 14.3.
Next, ACMK: 17.8.
Regarding ACMF, the enrichment ratio turned out to be 14.4.
Regarding PYWL, the enrichment ratio is not above 0.25.
Next, DKNN: not above 0.25; FTRE: not above 0.25; QRLI: not above 0.25.
With FFKH the figure was not above 0.25.
Turning to NCDG, the enrichment ratio was not above 0.25.
With QIFY, the enrichment ratio is not above 0.25.
For VWPM, the enrichment ratio was not above 0.25.
In the case of ACMQ, the enrichment ratio turned out to be 31.7.
With ACMS the figure was 8.75; with ACMI, 21.
Next, ACMV: 7.12; ACGG: 4.87; ACWQ: not above 0.25.
On to ACVC, for which the enrichment ratio is 1.02.
On to ACIG, for which the enrichment ratio is 12.3.
With WGDV the figure was not above 0.25; with VHHQ, not above 0.25; with TTPE, not above 0.25.
Next, MDFT: not above 0.25; RPHC: not above 0.25; NELR: not above 0.25.
For the variant MQVH, the enrichment ratio came out at 2.29.
With TPTT the figure was not above 0.25.
Next, SLQI: 5.02; SNCE: not above 0.25; DNQN: not above 0.25.
For NQCE, the enrichment ratio was not above 0.25.
With SNYI the figure was 0.257.
Next, SNQI: 12.5.
Next, SQQI: 2.33; DNQI: 22.9; SNAY: 14.8.
As for DMQI, the enrichment ratio was not above 0.25.
Next, SPAY: not above 0.25.
With SQCE the figure was 24.1.
As for REHF, the enrichment ratio was not above 0.25.
With APRY, the enrichment ratio was not above 0.25.
With WCFP the figure was not above 0.25; with VRKW, not above 0.25.
Turning to HDVL, the enrichment ratio is not above 0.25.
With SLKT the figure was not above 0.25; with PVHR, not above 0.25; with GYTV, not above 0.25.
With YWVH the figure was not above 0.25; with HHYP, not above 0.25.
Consider SQCI, for which the enrichment ratio stood at 15.6.
For SQSA, the enrichment ratio was 3.01.
SNCI: the enrichment ratio is 21.8.
With SRSA the figure was not above 0.25; with SNHI, not above 0.25.
With SNSA the figure was 13.1.
With SNCA the figure was 16.8.
In the case of SNHF, the enrichment ratio is not above 0.25.
In the case of SQTH, the enrichment ratio is 3.03.
With SQCK, the enrichment ratio was found to be 9.83.
With SQCA the figure was 8.55; with SNDH, not above 0.25; with DNPA, not above 0.25.
With ILGQ the figure was not above 0.25; with SFVQ, not above 0.25; with YVYP, not above 0.25.
With FFCP the figure was not above 0.25; with LDYA, not above 0.25.
With SILH, the enrichment ratio worked out at 3.1.
With SSPM the figure was 0.954; with SITW, 4; with KYCV, not above 0.25.
Next, SSTM: 21.4; SSGD: not above 0.25; SICV: 16.6.
With SSWM the figure was 6.76.
Take SSGM: the enrichment ratio was 13.4.
